We go through 8 compounds from PubChem BioAssay (NCI).

SMILES strings stand for the structures. Compounds without any hit were thinned out: in the full panel of roughly 83,000, 20% have a hit.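 For each line, cells grew in 96-well plates with the test compound present at a single concentration for 48 hours.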 Unmarked numbers belong to inactive results. Calls of active or inactive are those of the source. Rule for the calls: active = growth percent below 10; inactive = the rest.

Assay in all cases: NCI-60 one-dose screen, 48 h (100 = growth as untreated, 0 = no growth, -100 = all killed)
Details in all cases: 10 µM unless noted

Assay [1] concerns DU-145 prostate.
In assay [2] the test system is K-562 leukemia.
The test system of assay [3] is MALME-3M melanoma.
Assay [4] concerns MDA-MB-231 breast.
Assay [5] concerns RXF 393 renal.
For assay [6], the system named is SF-268 CNS.
Assay [7] concerns SF-295 CNS.
Assay [8] relates to SF-539 CNS.
For assay [9], the system named is UACC-257 melanoma.
Assay [10] concerns M14 melanoma.
The subject of assay [11] is HCT-15 colon.
Assay [12] has as its system HT29 colon.
For assay [13], the system named is SNB-75 CNS.
Assay [14] deals with SNB-19 CNS.
Assay [15] has as its system U251 CNS.
Assay [16] relates to PC-3 prostate.
The subject of assay [17] is SK-MEL-5 melanoma.
The test system of assay [18] is LOX IMVI melanoma.
The subject of assay [19] is SK-MEL-28 melanoma.
The subject of assay [20] is UACC-62 melanoma.

In the case of `CC(C)(C)CC(C)(C)NC(=O)Nc1ncccc1OCc1ccccc1`, the growth in assay [1] was 97.1%; in assay [2], 89.3%; in [3], 91.8%; in assay [4] it was 96.9%; in assay [5], 116%; in [6], 93.1%. Moreover, the growth was 88.3% in assay [7]; 102% in [8]; 85.8% in assay [9]; 103% in assay [10]; 86.2% in assay [11]; 80.9% in [12]. The growth in [13] was 91.5%; in [14] it was 95.9%; in [15] it was 96.4%; in assay [16], 82.4%; in [17], 92.8%; in assay [18], 90.7%. For the same compound, the growth in [19] was 103%.

Regarding `O=C(/C=C/c1ccco1)Nc1ncc(Cc2cccc(C(F)(F)F)c2)s1`, the growth is 10.5% in assay [1]; 4.59% (active) in [2]; 5.43% (active) in assay [3]; 25.5% in assay [4]; -8.57% (active) in [5]; 33.2% in [6]. Further, the growth was -20.5% (active) in [7]; -39.8% (active) in assay [8]; 25.4% in [9]; -10.2% (active) in assay [10]; 10.9% in assay [11]; 3.46% (active) in [12]. Besides, the growth is -1.69% (active) in [13]; 34.3% in [14]; 5.08% (active) in [15]; 12.5% in [17]; 5.19% (active) in assay [20]; 5.43% (active) in assay [18]. Moreover, in assay [19], the growth was 46.4%.

Take `Cc1ccc(NC(=O)c2sc3nc(C)c(Br)c(C)c3c2N)cc1`: the growth in assay [1] was 66.6%; in assay [2] it was 95.5%; in assay [3], 53.8%; in assay [4] it was 55.3%; in [5] it was 43.3%; in assay [6], 49%. In addition, the growth in [7] is 60%; in assay [8], 65.1%; in assay [9], 90.3%; in assay [10] it was 79%; in [11] it was 93.4%; in assay [12], 87.4%. Further, the growth was 20.9% in assay [13]; 66.3% in assay [14]; 50.8% in assay [15]; 73.1% in assay [17]; 67.2% in assay [20]; 62.1% in assay [18]. Moreover, the growth in assay [19] is 75.4%.

For `COc1ccc(-c2cc(-c3cc(OC)c(OC)c(OC)c3)c(C#N)c(=O)n2CCCCC(=O)NO)cc1`, the growth is 64.1% in assay [1]; 32.6% in assay [2]; 33.1% in [3]; 55.6% in assay [4]; 53.1% in assay [5]; 87.9% in assay [6]. For the same compound, the growth in assay [7] is 78.7%; in assay [8], 57.7%; in assay [9], 71.7%; in [10] it was 56.9%; in assay [11], 38.4%; in assay [12], 77.9%. Moreover, the growth was 25.5% in [13]; 77.5% in assay [14]; 61.3% in [15]; 61% in [16]; 57.7% in [17]; 9.19% (active) in assay [18]. Moreover, in [19], the growth is 76.8%.

As for `N#Cc1c(-c2ccccc2)[nH]c2ncc(-c3ccccc3)n2c1=O`, the growth in assay [1] was 99.7%; in assay [2] it was 98.7%; in assay [3] it was 91.5%; in assay [4] it was 76.3%; in assay [5], 102%; in [6], 91.7%. Moreover, the growth in assay [7] was 78.2%; in assay [8] it was 89.9%; in [9] it was 94%; in [10], 91.3%; in assay [11] it was 93.5%; in [12] it was 106%. Moreover, the growth was 78.8% in [13]; 105% in assay [14]; 93.1% in assay [15]; 74.6% in assay [16]; 87.7% in [17]; 86.8% in assay [18]. Also, the growth in [19] is 102%.

Regarding `NC(=O)c1ccc(-c2c3ccccc3cc3c2ccc2ccccc23)cc1`, the growth is 53.3% in assay [1]; 14% in assay [2]; 54.7% in [3]; 42.2% in assay [4]; 23% in assay [5]; 56% in [6]. For the same compound, the growth in [7] is 46.1%; in assay [8], 34.5%; in assay [9] it was 52.4%; in [10], 14.9%; in assay [11], 28.3%; in [12] it was -19.4% (active). The growth in [13] is 42.5%; in assay [14], 60.9%; in [15], 42.5%; in assay [16], 54.4%; in assay [17], 40.8%; in assay [18], 33.3%. Moreover, the growth in assay [19] is 60%.

Regarding `CCC1=C[C@@H]2C[C@]3(C(=O)OC)c4[nH]c5ccccc5c4CC[N@+](CC(=O)Nc4cc5c(cc4OC)N(C)[C@H]4[C@@](O)(C(=O)OC)[C@H](OC(C)=O)[C@]6(CC)C=CCN7CC[C@]54[C@@H]76)(C2)[C@H]13`, the growth in assay [1] was 117%; in assay [2] it was 106%; in assay [3] it was 102%; in assay [4] it was 98.2%; in assay [5], 114%; in [6] it was 105%. Also, the growth is 107% in assay [7]; 106% in assay [8]; 101% in [9]; 97.7% in [10]; 108% in assay [11]; 109% in [12]. In addition, the growth in [13] was 98.8%; in assay [14], 110%; in assay [15] it was 97.3%; in assay [17] it was 101%; in [20], 97.7%; in assay [18], 99.1%. Further, in assay [19], the growth is 109%.

Consider `CC1(C)COB(OCC(C)(C)COB2OCC(C)(C)CO2)OC1`, for which the growth is 103% in assay [1]; 106% in assay [2]; 93.8% in assay [3]; 112% in assay [4]; 123% in assay [5]; 100% in assay [6]. In addition, the growth is 97.4% in assay [7]; 98.3% in [8]; 98.6% in assay [9]; 105% in assay [10]; 108% in [11]; 110% in assay [12]. Moreover, the growth is 107% in assay [13]; 110% in assay [14]; 98.2% in assay [15]; 94.2% in assay [16]; 93.2% in assay [17]; 96% in assay [18]. Moreover, the growth in assay [19] is 113%.
